Data on 9 compounds can be found in PubChem BioAssay (NCI).

Compounds without any hit were thinned out: in the full panel of roughly 83,000, 20% have a hit.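 Cells were grown in 96-well plates and exposed to the test compound at a single concentration for 48 hours; results are reported as percent growth, with values below 10 considered active.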 Values without a mark were called inactive. Activity calls are given as the source filed them.

Test systems include NCI-H23 lung; NCI-H226 lung; NCI-H322M lung; HOP-62 NSCLC; NCI-H460 lung; HOP-92 NSCLC; NCI-H522 lung; 786-0 renal; COLO 205 colon; DU-145 prostate; K-562 leukemia; MALME-3M melanoma; MDA-MB-231 breast; RXF 393 renal; SF-268 CNS; SF-295 CNS; SF-539 CNS; UACC-257 melanoma; M14 melanoma; A549/ATCC NSCLC.
Common to all, as to assay: NCI-60 one-dose screen, 48 h (100 = growth as untreated, 0 = no growth, -100 = all killed)
What all share (settings): 10 µM unless noted

Consider `Cc1ccc(Nc2nnc(-c3ccc(Cl)cc3)o2)c(C)c1`, for which the growth is 84.4% with NCI-H23 lung; 99.6% in the test on NCI-H226 lung; 102% in the test with NCI-H322M lung; 81.8% in the test on HOP-62 NSCLC; 97.1% with NCI-H460 lung; 107% in the test on HOP-92 NSCLC. For the same compound, the growth is 41% with NCI-H522 lung; 89.3% with 786-0 renal; 81.4% with COLO 205 colon; 93.5% with DU-145 prostate; 24.8% with K-562 leukemia; 62.1% with MALME-3M melanoma. The growth was 76.3% in the test with MDA-MB-231 breast; 93.8% in the test with RXF 393 renal; 90.3% with SF-268 CNS; 80.7% with SF-295 CNS; 79% in the test with SF-539 CNS; 87.8% with UACC-257 melanoma. The growth with M14 melanoma was 57.6%.

Consider `O=c1[nH]c(NCc2ccccc2)nc2nc(Nc3ccc(NC(=S)Nc4ccccc4)cc3)nc(-c3ccc(O)cc3O)c12`, for which the growth was 99.4% in the test with NCI-H23 lung; 89.6% with NCI-H226 lung; 140% in the test on NCI-H322M lung; 105% in the test on HOP-62 NSCLC; 109% in the test with NCI-H460 lung; 89.5% with HOP-92 NSCLC. For the same compound, the growth is 54.2% with NCI-H522 lung; 104% in the test with 786-0 renal; 110% in the test with COLO 205 colon; 116% with DU-145 prostate; 63.3% in the test with K-562 leukemia; 103% with MALME-3M melanoma. Also, the growth in the test with MDA-MB-231 breast was 90.2%; in the test with RXF 393 renal, 81.4%; with SF-268 CNS it was 96%; in the test with SF-295 CNS it was 147%; in the test with SF-539 CNS, 108%; with UACC-257 melanoma, 39.7%.

For `COc1ccc(-c2cc3c(OC)c(OC)c(OC)cc3oc2=O)cc1`, the growth is 59.1% with NCI-H23 lung; 83.1% in the test with NCI-H226 lung; 77% with NCI-H322M lung; 50.4% in the test on HOP-62 NSCLC; 13.8% in the test on NCI-H460 lung; 30.6% with HOP-92 NSCLC. Also, the growth with NCI-H522 lung was -11.7% (active); in the test on 786-0 renal, 57.2%; in the test on COLO 205 colon, 31.5%; in the test with DU-145 prostate, 73.3%; in the test with K-562 leukemia, 26.1%; in the test on MALME-3M melanoma it was 46.9%. The growth is 57.8% in the test with MDA-MB-231 breast; 81.4% with RXF 393 renal; 66.8% with SF-268 CNS; 54.3% with SF-295 CNS; 59.9% in the test on SF-539 CNS; 82.4% with UACC-257 melanoma. Besides, in the test with M14 melanoma, the growth is 28.9%.

Take `CCOC(=O)CC(=O)OC`: the growth in the test on NCI-H23 lung is 106%; in the test with NCI-H226 lung, 101%; in the test on NCI-H322M lung, 111%; in the test on HOP-62 NSCLC it was 102%; in the test on NCI-H460 lung it was 101%; in the test with HOP-92 NSCLC it was 96.4%. Moreover, the growth in the test with NCI-H522 lung is 90.2%; in the test on 786-0 renal, 101%; with COLO 205 colon, 101%; in the test on DU-145 prostate it was 118%; with K-562 leukemia, 103%; with MALME-3M melanoma, 114%. Also, the growth in the test on MDA-MB-231 breast was 121%; in the test on RXF 393 renal, 114%; with SF-268 CNS, 111%; in the test with SF-295 CNS, 110%; in the test with SF-539 CNS, 95.7%; in the test on UACC-257 melanoma, 96.9%. Further, the growth in the test on M14 melanoma is 96.1%.

In the case of `S=c1[nH]nc(-c2cc3ccc2CCc2ccc(cc2)CC3)n1-c1ccccc1`, the growth is 98% in the test on NCI-H23 lung; 107% in the test with NCI-H226 lung; 96.4% with NCI-H322M lung; 106% with HOP-62 NSCLC; 99.6% in the test with NCI-H460 lung; 98.4% in the test on HOP-92 NSCLC. For the same compound, the growth in the test with NCI-H522 lung was 87.3%; in the test with A549/ATCC NSCLC, 93.1%; in the test with COLO 205 colon it was 106%; in the test on DU-145 prostate, 101%; in the test on K-562 leukemia it was 87%; in the test with MALME-3M melanoma, 100%. Further, the growth was 95% in the test on MDA-MB-231 breast; 129% in the test on RXF 393 renal; 113% in the test on SF-268 CNS; 91.7% in the test with SF-295 CNS; 110% in the test with SF-539 CNS; 103% with UACC-257 melanoma. Further, in the test with M14 melanoma, the growth is 97.2%.

Turning to `O=C1CS/C(=N\Nc2cc(=O)[nH]c3ccccc23)N1c1ccccc1`, the growth with NCI-H23 lung is 96.4%; in the test on NCI-H226 lung, 95.6%; with NCI-H322M lung, 99.3%; in the test with HOP-62 NSCLC, 86.6%; with NCI-H460 lung it was 100%; in the test on HOP-92 NSCLC, 65.1%. The growth is 76.2% with NCI-H522 lung; 97.2% in the test on A549/ATCC NSCLC; 105% in the test with COLO 205 colon; 111% in the test on DU-145 prostate; 86.8% in the test with K-562 leukemia; 96.9% in the test on MALME-3M melanoma. Besides, the growth in the test on MDA-MB-231 breast was 78.3%; in the test with RXF 393 renal, 95.6%; in the test with SF-268 CNS, 86.1%; with SF-295 CNS it was 96.8%; with SF-539 CNS, 93%; with UACC-257 melanoma it was 99.9%. Also, the growth in the test on M14 melanoma was 104%.

`CC(=O)Nc1scc[n+]1Cc1ccccc1`: the growth with NCI-H23 lung is 88%; in the test with NCI-H226 lung, 106%; in the test on NCI-H322M lung it was 131%; in the test with HOP-62 NSCLC, 105%; in the test on NCI-H460 lung, 112%; with HOP-92 NSCLC it was 99.2%. The growth in the test with NCI-H522 lung is 103%; with 786-0 renal, 102%; in the test on COLO 205 colon, 111%; in the test on DU-145 prostate it was 118%; with K-562 leukemia, 99.1%; in the test with MALME-3M melanoma it was 130%. Further, the growth with MDA-MB-231 breast is 115%; in the test with RXF 393 renal, 98.3%; in the test on SF-268 CNS, 110%; in the test with SF-295 CNS, 105%; in the test on SF-539 CNS, 104%; in the test on UACC-257 melanoma it was 107%. In the test with M14 melanoma, the growth is 98.5%.

Consider `CC(=O)Oc1csc(N(C(C)=O)c2cc(C(=O)O)cc(C(=O)O)c2)n1`, for which the growth in the test on NCI-H23 lung was 93.1%; in the test with NCI-H226 lung, 101%; with NCI-H322M lung it was 99.8%; in the test with HOP-62 NSCLC it was 99%; in the test on NCI-H460 lung it was 102%; with HOP-92 NSCLC, 47.3%. Moreover, the growth with NCI-H522 lung was 93.1%; in the test with A549/ATCC NSCLC it was 97.1%; in the test with COLO 205 colon it was 99.7%; in the test with DU-145 prostate, 97.4%; with K-562 leukemia, 102%; in the test on MALME-3M melanoma, 87.9%. The growth in the test with MDA-MB-231 breast was 89.2%; in the test with RXF 393 renal, 95.8%; with SF-268 CNS it was 92.9%; in the test on SF-295 CNS, 96.4%; in the test with SF-539 CNS, 89.6%; in the test on UACC-257 melanoma, 92.8%. Also, the growth in the test with M14 melanoma was 84.5%.

Regarding `CC(=O)Oc1csc(N(C(C)=O)c2cccc(C(F)(F)F)c2)n1`, the growth is 94.7% in the test on NCI-H23 lung; 93.3% in the test on NCI-H226 lung; 99% with NCI-H322M lung; 94.4% with HOP-62 NSCLC; 102% with NCI-H460 lung; 45.7% in the test with HOP-92 NSCLC. Besides, the growth is 83.1% in the test with NCI-H522 lung; 92.3% in the test with A549/ATCC NSCLC; 107% in the test on COLO 205 colon; 99.2% in the test with DU-145 prostate; 105% with K-562 leukemia; 88.8% with MALME-3M melanoma. Also, the growth in the test with MDA-MB-231 breast is 71.9%; with RXF 393 renal, 103%; in the test on SF-268 CNS, 88.9%; with SF-295 CNS, 96.5%; with SF-539 CNS, 91%; in the test with UACC-257 melanoma, 88.5%. Further, the growth with M14 melanoma is 77.7%.
